Measurements as given in PubChem BioAssay AID434926 (Sanford-Burnham Center for Chemical Genomics, 2010).
The other results are listed elsewhere or left out. Unmarked numbers belong to inactive results.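 The calls were made as follows: active = at least twofold enzyme activation in any of six single-dose repeats, which the averaged readout prints as negative percent; inactive = the rest.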

Molecular target: Intestinal-type alkaline phosphatase (Homo sapiens) (UniProt P09923)
Assay: human IAP activators, confirmation, biochemical, luminescence, single concentration, uHTS hits (AID 434926)
Conditions: purified IAP, CDP-Star luminescence, 30 min; at 8.3 µM; active compounds read low

Intestinal-type alkaline phosphatase (Homo sapiens), sequence (P09923 whole entry, looked up): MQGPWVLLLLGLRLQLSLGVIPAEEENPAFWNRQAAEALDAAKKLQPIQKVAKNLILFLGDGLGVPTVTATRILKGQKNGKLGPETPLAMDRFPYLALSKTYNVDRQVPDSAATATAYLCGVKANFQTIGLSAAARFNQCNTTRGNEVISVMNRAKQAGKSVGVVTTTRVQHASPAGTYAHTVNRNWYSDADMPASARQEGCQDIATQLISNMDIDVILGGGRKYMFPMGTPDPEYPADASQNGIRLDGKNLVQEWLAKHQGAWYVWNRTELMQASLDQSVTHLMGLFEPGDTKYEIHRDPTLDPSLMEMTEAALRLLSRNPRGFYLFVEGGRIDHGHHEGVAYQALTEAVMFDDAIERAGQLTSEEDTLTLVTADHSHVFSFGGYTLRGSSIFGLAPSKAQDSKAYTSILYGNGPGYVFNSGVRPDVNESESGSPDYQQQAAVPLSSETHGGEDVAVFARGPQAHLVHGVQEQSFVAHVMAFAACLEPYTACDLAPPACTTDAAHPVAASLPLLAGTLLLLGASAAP

SMILES | activation (%Activity, negative = activation) [%]
CN(c1ccccc1)c1ccc([N+](=O)[O-])c2nonc12 | -1.35
COc1ccccc1N=Nc1c(O)[nH]c(=S)[nH]c1=O | 4.66
